These results are taken from PubChem BioAssay (EPA / NIEHS).

Structures are written as SMILES. The source made the active and inactive calls. The calls were made as follows: active = hit-call score of the fitted dose curve at least 0.9, where 1 is the maximum; inactive = score below 0.9.

Read-out in the assay: Bcl-2 (BAD) gene, BAD (gene 572)
The assay can be described thus: LTEA_HepaRG_BAD: Life Technologies and Expression Analysis (LTEA) Assay for Bcl-2 (BAD) gene using HepaRG (AID 2283469). As to conditions: mRNA level, 48 h; actives raise or lower the signal. The procedure:
LTEA_HepaRG is a cell based, multiplexed-readout assay that uses HepaRG, a human liver cell line, with measurements taken at 48 hours after chemical dosing on a 96-well plate.LTEA_HepaRG_BAD is one of 102 assay component(s) measured in the LTEA HepaRG cell culture assay. It is a marker of Cell proliferation, survival, death.Data from the assay component LTEA_HepaRG_BAD was analyzed into 1 endpoint. This assay endpoint, LTEA_HepaRG_BAD, was analyzed with bidirectional fitting relative to DMSO as the negative control and baseline of activity. Using a type of inducible reporter, measures of mRNA induction for gain or loss-of-signal activity can be used to understand regulation of transcription factor activity. To generalize the intended target to other relatable targets, this assay endpoint is annotated to the cell cycle intended target family, where the subfamily is Cell proliferation, survival, death.
A total of 1060 chemcials from the ToxCast library were tested in eight-point concentration-response experiments. Cell culture and cytotoxicity assays were conducted at Thermo Fisher Scientific's Custom Services facility (Madison, WI). A single lot of human HepaRG cells (Thermo Fisher Scientific, Frederick, MD) was used for the cell culture experiments. 96-well format collagen type I coated plates of human HepaRG cells were prepared using established methods. Briefly, cryopreserved HepaRG cells were thawed, plated at a density of approximately 100,000 cells/well in HepaRG Thaw, Plate, and General Purpose media (HPRG770, Thermo Fisher Scientific), and incubated for 48 hours. 0.5% DMSO was selected as vehicle control to balance the requisite need of DMSO in HepaRG cultures to maintain differentiation (for example, baseline metabolism, proportions of hepatocytes vs. cholangiocytes), while enabling further hepatic receptor pathway activation (for example, PXR and CAR) in response to chemical exposure. 48 hours after plating, the culture medium was replaced with HepaRG Serum-Free Incudtion Media. Cells were exposed to each test chemical in duplicate and maintained in CO2 incubators for another 48 hours. Chemical plates were thawed to room temperature and 200x concentrations of treatment groups were prepared. 8-point conentration-reponse curves were made with the highest exposure at 100 uM, followed by half-log dilutions, all in 0.5% DMSO. Each test plate contained variouse controls, induction positive controls (1mM phenobarbital), cytotoxicity positive controls ([…] aflatoxin B1), vehicle controls (0.5% DMSO), and total lysis controls (0.5% DMSO). Cell morphology images were taken using an Essen IncuCyte FLR automated microscope, with six 96-well plates imaged in about 24 minutes. Images were captured and exported and JPEG files. Spent culture media was transfered to black-well plates for the LDH assay, and remaining media was sorted at -80 C for later use. Cells were treated with RLT buffer and frozen until shipped for gene expression analysis. Total RNA was isolated from the cell suspension in 75 uL of Buffer RLT (Qiagen, Germantown, MD 20874) by Quintiles/Expression Analysis (Durham, NC) using a custom isolation procedure. Total RNA from each plate well was transferred to a preamplification plate. Fluidigm's 96.96 Dynamic ArrayTM (Fluidigm, Amsterdam, the Netherlands) technology was used for gene expression analyses by quantitative reverse transcription polymerase chain reaction (qRT-PCR, performed by Quintiles/Expression Analysis, Durham, NC)89. Standard TaqManTM Assays (Applied Biosystems/ThermoFisher Scientific, Foster City, CA) were used to assess the expression of 93 genes selected based on their selectivity and sensitivity to important hepatic receptors known to be modulated by environmental chemicals; importance in human hepatocyte functionality; and hepatotoxicity. […]
On to `CCCCCCCCCCC`, for which the result was inactive.
For the molecule `Cc1ccc(C(C)C)c(O)c1`, the outcome was inactive.
`CCCCCCC(=O)OCC`: the molecule was classed as inactive.
`CC=Cc1ccc(O)c(OC)c1`: the call was inactive.
On to `O=c1[nH]cc(F)c(=O)[nH]1`, for which the call was inactive.
`Nc1ccccc1N`: the outcome was inactive.
Same read-out and setting: under `CCOc1ccc2c(c1)C(C)=CC(C)(C)N2` stands “inactive”.
The same measure, in the same setting: the value for `O=C(N[C@@H](Cc1ccccc1)[C@@H](O)C(=O)N1C[C@@H](O)[C@@H](O)C1)c1cc2cc(Cl)ccc2[nH]1` was “inactive”; that for `O=c1c(O)c(-c2ccc(O)c(O)c2)oc2cc(O)cc(O)c12` was “inactive”.
As to `CCCCCCOCCO`, the call was inactive.
In the case of `CCCCN(CCCC)CCCC`, the molecule was called inactive.
As for `C=CCOC(=O)c1ccccc1C(=O)OCC=C`, the call was inactive.
Same read-out and setting: the value for `CC1=C(/C=C/C(C)=C/C=C/C(C)=C/CO)C(C)(C)CCC1` was “inactive”.
`CN1CCCC1=O`: the outcome was inactive.
On to `CCCCc1ccc2c(n1)[C@@H](c1ccc(OC)cc1C[C@H](C)C(=O)O)[C@H](C(=O)O)[C@H]2c1ccc2c(c1)OCO2`, for which the result was inactive.
In the case of `CC(=O)OC/C=C(\C)CCC=C(C)C`, the result was inactive.
Regarding `CN[C@H]1CC[C@@H](c2ccc(Cl)c(Cl)c2)c2ccc(S(N)(=O)=O)cc21`, the molecule was called inactive.
For the molecule `CCOC(=O)C(C)(C)Oc1ccc(Cl)cc1`, the outcome was inactive.
On the same count and under the same terms, under `Nc1ccc(S(=O)(=O)c2ccc(N)cc2)cc1` stands “inactive”; under `Cc1cc(NC(=O)C(=O)O)cc(C)c1Oc1ccc(O)c2c1CCC2`, “inactive”; under `CNCc1cc(F)ccc1Oc1ccc(Cl)c(Cl)c1`, “inactive”.
On to `Oc1ccc2c(c1)OC[C@@H](N1CCC(O)(c3ccc(F)cc3)CC1)[C@H]2O`, for which the call was inactive.
For `CCc1c(C(=O)NN2CCCCC2)nn(-c2ccc(Cl)cc2Cl)c1-c1ccc(Br)cc1`, the molecule was classed as inactive.
Still for that read-out and setting: the value for `CC(=O)Oc1ccccc1C(=O)O` was “inactive”; that for `OC[C@@H](O)[C@@H](O)[C@H](O)[C@H](O)CO` was “inactive”; that for `Cc1ccccc1Cl` was “inactive”.
Take `O=C(O)CCCCC(=O)O`: the call was inactive.
Consider `Cc1cccc(C)c1O`, for which the molecule was classed as inactive.
Same read-out and setting: the value for `COc1cc(-c2nc(NC(=O)c3cc4cc(C)cc(C)c4n3CC(=O)O)sc2CCC2CCCCC2)c(OC)cc1Cl` was “inactive”.
Regarding `CCCCC(CC)COC(=O)CC(C(=O)OCC(CC)CCCC)S(=O)(=O)O` (stereo not given), the AC50 (commonly the midpoint of the concentration-response curve, whichever way the signal moves) is 80.7 µM (active).
For `C[C@]12C=CC(=O)C=C1CC[C@@H]1[C@@H]2C(=O)C[C@@]2(C)[C@H]1CC[C@]2(O)C(=O)CO`, the call was inactive.
On the same count and under the same terms, the value for `C=CCc1ccc(O)c(OC)c1` was “inactive”.
Still for that read-out and setting: the value for `COc1ccc(C)cc1N` was “inactive”; that for `Cc1ccc(C)c(O)c1C` was “inactive”; that for `C[Si]1(C)O[Si](C)(C)O[Si](C)(C)O[Si](C)(C)O1` was “inactive”.
Same read-out and setting: under `Cc1ccc(N(C)C)cc1` stands “inactive”.
As for `CC(CO)OC(C)CO` (stereo not given) (tested in a mixture with another compound), the molecule was called inactive.
Regarding `CCCCCCCCCCCC(=O)OC`, the molecule was called inactive.
On to `Nc1ccc2c(c1)C(=O)c1ccccc1C2=O`, for which the outcome was inactive.
Turning to `CCCCCC(=O)O`, the outcome was inactive.
